ALR inh: inhibitors of human ALR sulfhydryl oxidase, primary screen, biochemical, H2O2 detection, HRP-luminol luminescence, single point; FAD-linked sulfhydryl oxidase ALR (Homo sapiens), P55789; purified ALR, DTT oxidation; inhibition, % (concentration not given with the values); 3.8% of 290,000 active; AID 485317, 2010;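 active = mean replicate inhibition above about 79%, with every replicate also reaching it, limit read from the data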
Target sequence (P55789 whole entry, looked up): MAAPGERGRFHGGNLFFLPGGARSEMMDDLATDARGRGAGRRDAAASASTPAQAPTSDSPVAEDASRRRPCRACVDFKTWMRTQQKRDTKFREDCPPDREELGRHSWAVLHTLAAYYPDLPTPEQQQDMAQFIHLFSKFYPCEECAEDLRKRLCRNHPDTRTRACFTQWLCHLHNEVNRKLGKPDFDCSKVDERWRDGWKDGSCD
CaV13 ICDI inh: Disruptors of the CACNA1D IQ motif to Ca2+-dependent inactivation inhibitor domain association, primary screening, Förster resonance energy transfer in intact living … | HEK cells, CFP/YFP FRET ICDI-IQ, plate reader, 10 min; percent FRET-ratio fall versus neutral wells | AID 743397 | inhibition, % at 12.3 µM | 0.098% of 340,000 active;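 active = mean replicate inhibition of at least 30% and at least 1% of replicates passing that level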;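 also: 0% = median of the neutral control wells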
PolyA inhibitor: polyadenylation inhibitors in yeast reporter cells, primary screen, luminescence, S. cerevisiae | S. cerevisiae SKY197-pL101 polyadenylation reporter, beta-gal luminescence; efflux-impaired pdr1/pdr3 knockout yeast; score 100 = 6 SD above DMSO | activity score, % at 12 µM | 0.02% of 300,000 active | AID 1875, 2009;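 active = lowest replicate activity score at least 50, where 100 means six control SD above control mean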;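 also: yeast exposed to compound for 9 h at 30 °C; higher score means more reporter readthrough which indicates perturbed polyadenylation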
IDE cell activ: human IDE activators in live cells, primary screen, fluorescence polarization, HEK cells, FAbeta-B substrate | 0.073% of 340,000 active | activation, % at 5.96 µM | Insulin-degrading enzyme (Homo sapiens), P14735 | FAbeta-B cleavage; 0% vehicle, 100% cell-free pure enzyme wells | AID 493087, 2011;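 active = activation above the mean of all tested compounds plus 3 SD, set per screening campaign, cut at about 17% in these data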
IDE cell inh: human IDE inhibitors in live cells, primary screen, fluorescence polarization, HEK cells, FAbetaB substrate; Insulin-degrading enzyme (Homo sapiens), P14735; FAbetaB cleavage; inhibition, % at 5.59 µM; 0.41% of 320,000 active; AID 434962, 2010;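 active = percent inhibition above the average of all tested compounds plus 3 SD, set per screening campaign, cut at about 16% in these data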;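 also: IDE supplied by intact live HEK cells; FP after avidin binding of uncleaved biotin substrate so inhibition keeps polarization high; 0% = DMSO wells and 100% = 60 µM reference IDE inhibitor Ii1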
M18AAP inhibitor: PfM18AAP inhibitors, malaria aminopeptidase, primary screen, biochemical, QFRET, recombinant enzyme; H-Glu-NHMec fluorogenic cleavage; inhibition, % at 7.35 µM; 1.2% of 290,000 active; M18 aspartyl aminopeptidase (Plasmodium falciparum 3D7); AID 1822, 2009;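 active = inhibition above the campaign mean inhibition over all tested compounds plus 3 SD, cut at about 28% in these data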;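 also: 0% = plate median of test compound wells and 100% = 2 mM ZnCl2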
IDE inh confirm: human IDE inhibitors in live cells, confirmation, fluorescence polarization, HEK cells, FAbetaB substrate | 51% of 1,200 active | shares compounds with IDE cell inh | AID 435028, 2010 | FAbetaB cleavage | inhibition, % at 5.59 µM;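 active = mean inhibition across triplicate wells above the cutoff set by the earlier primary insulin-degrading enzyme screen, cut at about 16% in these data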;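 also: 0% = DMSO wells and 100% = 60 µM reference IDE inhibitor Ii1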
HEK293 tox: cytotoxicity in HEK cells, cytotoxicity control for IDE inhibitor project, cell-based, luminescence. 28% of 1,200 active. HEK293 cytotoxicity, ATP luminescence. shares compounds with IDE cell inh. inhibition, % at 5.59 µM. AID 449730, 2010; in the data active = inhibition above about 22%;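 also: 0% = vehicle wells and 100% = reference cytotoxic drug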
* = called active by the depositor; · = no result given. The list is not random: actives were taken first. Their share in the collection is about 4.1%.

SMILES	ALR inh	CaV13 ICDI inh	PolyA inhibitor	IDE cell activ	IDE cell inh	M18AAP inhibitor	IDE inh confirm	HEK293 tox
O=C1NC(=O)N(c2cccc(Br)c2)C(=O)/C1=C/c1ccsc1	-10	0	6	1	22*	2	6	5
O=c1cc(C(F)(F)F)c2cc3c4c(c2o1)CCCN4CCC3	-1	·	-17	-94	128*	-4	26*	19
CCc1cc(=O)oc2c(C)c(OCC(=O)N3C[C@H]4C[C@@H](C3)c3cccc(=O)n3C4)ccc12	-14	·	6	-1	0	-1	·	·
CC1(C)OC(c2ccccc2)=C/C(=C/C=C2C(=O)NC(=S)NC2=O)O1	88*	-7	-17	·	21*	10	142*	14
N#CC12CC(=O)N1Cc1cnnn1-c1ccccc12 (stereo unspecified)	·	-11	·	·	·	·	·	·
COc1cc(/C=C/c2nc3ccccc3c(=O)n2-c2cccc(O)c2)ccc1O	3	-63	61*	-114	65*	14	153*	19
Cc1ccc(N2C(=O)NC(=O)/C(=C/c3ccoc3)C2=O)cc1	·	-1	·	-27	·	0	·	·
CN1CCN(c2ccc(C=O)cc2)CC1	4	-4	-11	4	6	14	·	·
O=C1Nc2ccccc2C(c2ccccc2)=NC1O (stereo unspecified)	1	-2	7	0	5	0	·	·
COc1cc(/C=C/c2nc3ccccc3c(=O)n2-c2ccccc2O)ccc1O	64	-35	13	-61	60*	-3	128*	15
CCOC(=O)c1c(/N=C/C2C(=O)NC(=S)NC2=O)sc2c1CCC2	-11	·	-14	·	9	14	·	·
CN1C(=O)C(=Cc2ccc(-c3cccc(Cl)c3)o2)C(=O)N(C)C1=O	12	·	7	·	0	-2	·	·
Cn1c(O)c(/C=C/C=Nc2ccccc2)c(=O)n(C)c1=S	-1	-7	-14	-17	27*	-2	45*	5
CN(C)CP(=O)(O)CN(C)C=O	-1	-7	-19	6	4	-2	·	·
Cc1ccccc1N1C(=O)NC(=O)/C(=C/c2ccc(N3CCOCC3)o2)C1=O	6	-6	2	-11	27*	10	19*	3
COc1ccccc1-n1c(/C=C/c2ccc(O)cc2)nc2ccccc2c1=O	7	-16	12	-81	90*	-4	128*	13
CCOP(=S)(OCC)c1ccc(N(C)C)cc1	3	-5	13	2	6	7	·	·
COc1ccc(OC)c(CNCCc2ccc(OC)c(OC)c2)c1	-6	-6	12	2	2	-12	·	·
C=CCN1C(=O)NC(=O)/C(=C/c2ccoc2)C1=O	-6	-4	-10	-11	19*	4	10	8
COc1ccc(CN2C(=O)NC(=O)/C(=C/c3ccoc3)C2=O)cc1	58	26	9	-35	27*	-7	9	4
O=P1(c2ccccc2)CC=CC1	·	-3	·	·	·	·	·	·
CCOc1ccc(Br)c(C2(O)CC(C)N(C)CC2C)c1 (stereo unspecified)	-1	-5	5	4	0	-4	·	·
O=C(Cn1ncc2ccccc21)N1CCC2(CC1)OCCO2	-4	-7	-2	-2	0	0	·	·
NS(=O)(=O)c1ccc(-c2ccc(C=C3C(=O)NC(=S)NC3=O)o2)cc1	-21	-9	40	·	-1	15	·	·
O=C1NC(=O)N(c2ccc3c(c2)OCO3)C(=O)/C1=C\c1ccc(N2CCCCC2)o1	4	-28	2	-34	19*	-2	21*	14
Cc1cccc(-n2c(O)c(/C=C/C=Nc3ccccc3)c(=O)[nH]c2=O)c1	-10	-4	-3	-49	38*	1	56*	8
O=[N+]([O-])c1ccc(NCc2ccccc2)c2nonc12	-18	-13	-21	·	34*	6	26*	16

Assay outcomes as filed in PubChem.
